This passage reports Potency results from PubChem BioAssay AID588591 (National Center for Advancing Translational Sciences (NCATS), 2011).

Out of some 390,000 compounds screened, about 4,700 (1.2%) were called active. A call without a number means that no potency is given here. Inconclusive results (about 4%) are left out. Calls follow the shape of the dose curve; as a rule, active = well fitted inhibition curve with a large enough effect; inconclusive = small, poorly fitted or top-dose-only effect, or another doubt; inactive = no such curve, though single readings can be large or run the other way. The sample as a whole holds a higher share of actives than the screen did.
Potency is read from the fitted curve at half-maximal effect.

The target of the experiment is DNA polymerase eta (Homo sapiens) (UniProt Q9Y253). Briefly: qHTS for Inhibitors of Polymerase Eta. Conditions: recombinant Pol eta, fluorescent DNA replication assay; series mostly up to 114 µM. An outline of the steps: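 Pol eta at 10 nM preincubated with compounds 15 min at room temperature; reaction started with fluorescent substrate (50 nM final) and read kinetically at 0 and 10 min.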
Sequence of DNA polymerase eta (Homo sapiens) (Q9Y253 whole entry, looked up): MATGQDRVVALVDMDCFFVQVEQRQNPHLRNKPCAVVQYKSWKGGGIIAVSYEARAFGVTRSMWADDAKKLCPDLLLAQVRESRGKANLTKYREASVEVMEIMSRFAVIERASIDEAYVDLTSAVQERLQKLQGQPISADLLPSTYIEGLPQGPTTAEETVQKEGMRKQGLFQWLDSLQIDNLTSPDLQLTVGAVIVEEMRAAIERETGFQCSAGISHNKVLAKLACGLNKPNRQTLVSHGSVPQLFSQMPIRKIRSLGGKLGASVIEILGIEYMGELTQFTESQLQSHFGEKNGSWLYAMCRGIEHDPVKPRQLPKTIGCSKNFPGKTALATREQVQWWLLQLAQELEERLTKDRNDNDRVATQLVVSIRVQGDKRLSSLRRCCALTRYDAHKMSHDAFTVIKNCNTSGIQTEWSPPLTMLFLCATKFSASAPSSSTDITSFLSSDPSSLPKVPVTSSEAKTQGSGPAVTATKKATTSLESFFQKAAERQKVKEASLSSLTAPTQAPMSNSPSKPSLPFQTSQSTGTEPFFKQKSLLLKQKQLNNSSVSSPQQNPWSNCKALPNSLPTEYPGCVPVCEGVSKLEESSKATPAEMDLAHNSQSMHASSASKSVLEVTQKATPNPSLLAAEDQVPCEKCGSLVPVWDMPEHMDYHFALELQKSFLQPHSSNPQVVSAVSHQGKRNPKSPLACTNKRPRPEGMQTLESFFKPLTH
Background: Quantitative high-throughput screening tests each substance at several concentrations.
Turning to `Cc1ccc2oc(=O)c3cnn(CC(=O)N4CCN(c5cccc(Cl)c5)CC4)c3c2c1`, the Potency entry was “inactive”.
The result for `O=C(CSC1=Nc2ccccc2C2=NC(CC(=O)NCc3ccco3)C(=O)N12)NCc1ccco1` (centres undefined) reads 15.8 µM (active); that for `COc1ccccc1CNC(=O)c1ccc(CS(=O)c2ccccc2Cl)o1` (centres undefined), “inactive”.
On to `Cc1ccc(NC(=O)Nc2sc3nc4n(c(=O)c3c2C)CCC(C)CC4)c(Cl)c1` (centres undefined), for which the Potency result was “inactive”.
With `CC(C)C1N=C2c3ccccc3N=C(SCC(=O)c3ccc(O)c(O)c3)N2C1=O` (centres undefined), the Potency is 2.24 µM (active).
For `CC1CCCN(c2csc3ccc(F)cc3c2=O)C1` (centres undefined), the Potency entry was “inactive”.
Turning to `CC(CNC(=O)c1nnc(Cc2cccc(F)c2)o1)c1ccccc1` (centres undefined), the Potency result is “inactive”.
Regarding `O=C(c1ccc(CS(=O)Cc2ccccc2Cl)o1)N1CCN(c2ccccc2)CC1` (centres undefined), the Potency result was “inactive”.
On to `CCc1nn(CC(=O)N2CCN(CC)CC2)c(=O)c2cccn12`, for which the Potency entry was “inactive”.
For `COc1cc(NC(=O)COC(=O)c2cnc(C)cn2)c(C)cc1[N+](=O)[O-]`, the Potency result was “inactive”.
Under `CC(=O)Nc1c(C)nn(-c2ccccc2)c1N1CCC(C(=O)Nc2cc(Cl)ccc2C)CC1` stands “inactive”; under `CC(=O)c1ccc(S(=O)(=O)Nc2ccc(-c3ccc4nncn4n3)cc2)cc1`, 20 µM (active); under `O=C(OCC(=O)c1cccs1)c1ccc([N+](=O)[O-])o1`, “inactive”.
Consider `Cc1cccc(CC(=O)N2CC(=O)Nc3ccc(F)cc3C2c2ccccc2)c1` (centres undefined), for which the Potency result is “inactive”.
For the molecule `Cc1ccc(S(=O)(=O)/N=C2\C=C(NS(=O)(=O)c3ccc(C)cc3)C(=O)c3ccccc32)cc1`, the Potency is 79.4 µM (active).
Take `C=C1c2c(Cl)ccc(O)c2C(O)=C2C(=O)[C@]3(O)C(O)=C(C(N)=O)C(=O)[C@@H](N(C)C)[C@@H]3[C@@H](O)C12` (some centres undefined): the Potency was 35.5 µM (active).
`NS(=O)(=O)c1cc(C(=O)OCC(=O)NNC(=O)c2ccccc2)ccc1Cl`: the Potency entry is “inactive”.
Take `Cc1ccc(OCC(=O)Nc2ccc(OCc3cc(=O)n4c(C)csc4n3)cc2)cc1C`: the Potency result is “inactive”.
For the molecule `Cn1c(SCC(=O)N2CCCc3ccccc32)ncc(C(=O)Nc2ccc(F)cc2)c1=O`, the Potency entry was “inactive”.
Take `CCOC(=O)c1ccc(N2C(=O)c3[nH]nc(-c4ccccc4)c3C2c2ccc(C(C)C)cc2)cc1` (centres undefined): the Potency result is “inactive”.
As for `CCCCN(C)c1nnc(NC(=O)Nc2ccc(Br)c(C)c2)s1`, the Potency entry is “inactive”.
On to `COC(=O)c1ccc(COc2ccc(/C=C/C(=O)c3ccc(OC)c(CSCC(=O)O)c3)cc2OC)cc1`, for which the Potency was 20 µM (active).
Under `CCCCNC(=O)c1cc(-c2ccc(Cl)c(Cl)c2)on1` stands “inactive”.
On to `CC1=C(C)C(=O)OC(C(C)C2CCC3C4CC=C5CC(OC6OC(COC7OC(CO)C(O)C(O)C7O)C(O)C(O)C6O)CC(O)C5(C)C4CCC23C)C1` (centres undefined), for which the Potency result was “inactive”.
Under `Cc1cc(N2C(=O)c3ccc(C(=O)NCc4ccccc4)cc3C2=O)no1` stands “inactive”.
With `COc1cc(C(=O)NCCc2csc3nc(-c4ccccc4C)nn23)cc(OC)c1OC`, the Potency result was “inactive”.
Turning to `CCS(=O)(=O)N1CCc2cc(C(=O)NCc3ccc(OC)cc3)ccc21`, the Potency entry is “inactive”.
Turning to `NC(=O)C1CCN(C(=O)c2cccc(NC(=O)c3nsc4ccccc34)c2)CC1`, the Potency entry is “inactive”.
`CCc1ccc(S(=O)(=O)Nc2cc3c(C(=O)OCc4ccccc4)c(C)oc3c3ccccc23)cc1`: the Potency entry is “inactive”.
Take `Cn1ccc(=Nc2ccc(NC(=O)c3ccc(N=c4ccn(C)c5ccc([N+](=O)[O-])cc45)cc3)cc2)cc1`: the Potency was 5.62 µM (active).
In the case of `COc1ccc(NC(=O)Cn2c(=O)n(CCC(C)C)c(=O)c3cccnc32)cc1Cl`, the Potency result is “inactive”.
`Cc1ccc2nc(COc3cccc(NC(=O)Nc4ccc(C)c(Cl)c4)c3)cc(=O)n2c1`: the Potency entry was “inactive”.
Take `CCOc1ccc(N(Cc2ccccc2)C(=O)c2nc(S(C)(=O)=O)ncc2Cl)cc1`: the Potency entry is “inactive”.
`O=C(O)CCc1cccnc1`: the Potency result is “inactive”.
Turning to `COc1cccc(-c2cc(C(=O)Nc3ccc(C)cc3)[nH]n2)c1`, the Potency result is “inactive”.
In the case of `N#Cc1c(-c2cccs2)nc(SCC(=O)c2ccc(Br)cc2)[nH]c1=O`, the Potency was 35.5 µM (active).
As for `CC(C(=O)Nc1ccc(O)c(C(=O)O)c1)N1C(=O)/C(=C/c2cccs2)SC1=S` (centres undefined), the Potency is 79.4 µM (active).
For the molecule `c1ccc(CSc2nnc(-c3ccco3)c(-c3ccco3)n2)cc1`, the Potency is 22.4 µM (active).
As to `OC[C@H]1O[C@@H](n2cnc3c(NC4CCCC4)ncnc32)[C@H](O)[C@H]1O`, the Potency result was “inactive”.
Regarding `COc1ccccc1Cc1nc2ccccc2nc1SCC(=O)N1CCCc2ccccc21`, the Potency entry was “inactive”.
The result for `Cc1ccc2[nH]c3c(=O)n(CC(=O)NC(C)C)ncc3c2c1` reads “inactive”; that for `Cc1ccc(Cn2cc(CCC(=O)NCc3ccc(OC(C)C)cc3)c3ccccc32)cc1`, “inactive”.
For the molecule `O=C(COC(=O)c1ccccc1C(=O)N1CCN(c2ccccc2)CC1)NCc1ccccc1`, the Potency result was “inactive”.
Take `CCOC(=O)N1CCc2c(sc3c2c(=O)n(Cc2ccccc2)c(=O)n3CC(=O)Nc2cccc(C)c2)C1`: the Potency entry was “inactive”.
`Cc1ccc(CNC(=O)C2CCN(S(=O)(=O)c3ccc4nc5c(c(C(=O)O)c4c3)CC(C)CC5)CC2)cc1` (centres undefined): the Potency entry is “inactive”.
Regarding `Nc1ccc2c(c1)C(=Cc1cccnc1)c1ccccc1-2`, the Potency result is “inactive”.
For `Cc1cc2ccccc2n1CCNC(=O)c1ccc(F)cc1`, the Potency result was “inactive”.
Under `CC(Oc1ccc(Br)cc1)C(=O)NCC(c1ccco1)N1CCCCC1` (centres undefined) stands “inactive”; under `Cc1cc(C(=O)OCC(=O)NCc2ccco2)c(C)n1-c1ccccc1`, 14.1 µM (active).
Turning to `CCc1ccc(C2C(C(=O)Nc3ccccc3)=C(C)Nc3c(C(=O)Nc4ccc(C)cc4)cnn32)cc1` (centres undefined), the Potency result was “inactive”.
For the molecule `CCOC(=O)c1c(C)[nH]c(C)c1S(=O)(=O)N1CCCC(C(=O)NCc2ccccc2Cl)C1` (centres undefined), the Potency result was “inactive”.
`COc1ccc(Cc2nnc(NC(=O)Cc3cccs3)s2)cc1`: the Potency is 1 µM (active).
In the case of `Cc1ccc(Cl)cc1N1CCN(C(=O)c2cnc3c(-c4ccc(F)cc4)c(C)nn3c2C)CC1`, the Potency entry is “inactive”.
Consider `COc1cccc(NC(=O)N(Cc2cn(C)c3ccccc23)C2CCCCCC2)c1`, for which the Potency result is “inactive”.
Take `O=C(CC1Oc2ccc(Cl)cc2NC1=O)NCc1ccccc1` (centres undefined): the Potency result was “inactive”.
In the case of `Cc1cccc(C(C)C)c1NC(=O)C(NS(=O)(=O)c1cccc2nsnc12)c1ccccc1` (centres undefined), the Potency result was “inactive”.
The result for `CC(=O)OC1=C(C(C)=O)N(Cc2ccccc2)S(=O)(=O)c2ccccc21` reads “inactive”; that for `NC(=O)CSc1nnc(NC(=O)c2ccc(Br)o2)s1`, 20 µM (active); that for `CCc1cccc(NC(=O)CN(C)S(=O)(=O)c2ccc3[nH]c4c(c3c2)CCCC4)c1`, “inactive”.
As for `COc1ccc(N2CCN(c3nc(-c4ccccc4F)nc4ccccc34)CC2)cc1`, the Potency entry is “inactive”.
For `O=C(NCCCO)C(=O)Nc1c2c(nn1-c1ccccc1)CSC2`, the Potency entry was “inactive”.
Under `Cc1ccc(NC(=O)c2cc(-c3ccc(C)o3)nc3ccccc23)nc1` stands 22.4 µM (active); under `O=C(O)c1ccc(Nc2nc(-c3ccccc3)c3cc(Br)ccc3n2)cc1`, “inactive”; under `CCN(C(=O)COC(=O)CCC(=O)c1cccs1)C1CCCCC1`, “inactive”.
`Cc1ccc(C)c(NS(=O)(=O)c2ccc(OCC(=O)NCc3cccnc3)cc2)c1`: the Potency result was “inactive”.
As to `COc1ccc(CCNC(=O)CSc2nc(-c3ccc(OC)c(OC)c3)ccc2C#N)cc1`, the Potency entry is “inactive”.
Under `COc1ccc(OC)c(NC(=O)c2ccc3c(c2)C(=O)N(c2ccc(OC(C)=O)cc2)C3=O)c1` stands “inactive”; under `COc1cc2c(=O)c(S(=O)(=O)c3ccc(C(C)C)cc3)cn(Cc3ccccc3C)c2cc1OC`, “inactive”; under `CCOCCCn1c(SCC(=O)Nc2ccc(CC)cc2)nc2ccccc2c1=O`, “inactive”.
Turning to `COc1ccc(CCNc2ncnc3c2cnn3-c2ccc(C)cc2)cc1`, the Potency entry was “inactive”.
With `Cc1cccc(NC(=O)C2CC(=O)OC23CCCC3)c1` (centres undefined), the Potency is 25.1 µM (active).
Consider `CCOC(=O)C1=C(c2ccccc2)NC(=O)NC1c1cc(OC)c(OC)cc1OC` (centres undefined), for which the Potency entry is “inactive”.
Regarding `O=C(CCNC(=O)c1ccc([N+](=O)[O-])cc1)Nc1ccccc1N1CCOCC1`, the Potency entry was “inactive”.
For the molecule `Cc1nnc(SC(C)C(=O)Nc2ccc(S(=O)(=O)NC3CCCCC3)cc2)s1` (centres undefined), the Potency entry was “inactive”.
On to `COc1cc(/C=C2/C(=O)NN(c3ccc(F)cc3)C2=O)cc([N+](=O)[O-])c1O`, for which the Potency was 44.7 µM (active).
The result for `CS(=O)(=O)C1=NN2C(=N)/C(=C\c3ccc(OCCOc4ccccc4)cc3)C(=O)N=C2S1` reads 44.7 µM (active).
Under `CN1OC(COC(=O)c2ccc(Cl)cc2)CC1c1ccccc1` (centres undefined) stands “inactive”; under `Cn1nnnc1SCc1cc(=O)[nH]c2ccccc12`, “inactive”.
The result for `CCOc1ccccc1Nc1nnc(SCc2ccc(C(=O)OC)o2)s1` reads “inactive”; that for `O=C(Nc1ccc(-c2ccc3nncn3n2)cc1)C1CCCCC1`, “inactive”; that for `O=C(CSc1ncc(-c2ccccc2)[nH]1)Nc1ccc(F)cc1F`, “inactive”.
On to `C=CCNC(=S)N1CCN(CCN=Cc2c(C)[nH]n(-c3ccc([N+](=O)[O-])cc3)c2=O)CC1`, for which the Potency entry was “inactive”.
Regarding `CSc1nnc(SCc2nc3sc(C(=O)O)c(C)c3c(=O)[nH]2)s1`, the Potency was 3.16 µM (active).
Take `COc1cc(NC(=O)c2cc(C3CC3)nc3c2c(C)nn3-c2ccccc2)cc(OC)c1`: the Potency entry was “inactive”.
On to `CCc1ccc(NC(=O)CN2C(=O)CCSc3ccc(S(=O)(=O)N4CCCC4)cc32)cc1`, for which the Potency result is “inactive”.
As for `CC(C)(C)C1CCc2c(sc(NC(=O)c3ccccc3F)c2C(=O)N2CCCCC2)C1` (centres undefined), the Potency entry is “inactive”.
`O=C(c1ccc(Cl)cc1)n1nc(-c2cccnc2)nc1NCc1ccc(F)cc1`: the Potency entry was “inactive”.
In the case of `COCCCNc1nc2c(-c3cccc(C)c3)nnn2c2ccc(Cl)cc12`, the Potency is 25.1 µM (active).
For `COc1cccc(/C=N/Nc2ccc(S(=O)(=O)Nc3ccccc3C(=O)O)cc2[N+](=O)[O-])c1O`, the Potency is 17.8 µM (active).
Regarding `Cc1cc(=O)c2cc(C(=O)Nc3cccc(C)c3C)ccc2[nH]1`, the Potency entry was “inactive”.
Take `O=C(Nc1ccc(C(=O)OCc2cc(=O)n3nc(C4CC4)sc3n2)cc1)c1ccc(F)cc1`: the Potency result is “inactive”.
On to `CCOC(=O)C1=C(c2ccccc2)Nc2ncnn2C1c1ccc(Cl)cc1` (centres undefined), for which the Potency entry was “inactive”.
On to `O=C(CC1N=C2c3ccccc3N=C(SCc3cccc(Cl)c3)N2C1=O)NCc1ccc2c(c1)OCO2` (centres undefined), for which the Potency result is “inactive”.
In the case of `Cc1ccc(Cn2c(C)nc3c(c2=O)c2nc4ccccc4nc2n3Cc2ccco2)cc1`, the Potency is 22.4 µM (active).
